CHX counter: affects cycloheximide protein synthesis inhibition readout, counter-screen; cell reporter, cycloheximide protein synthesis inhibition counterscreen; max response, %; 300,000 tested, 12% active; in the data active means max response mostly above about 13%, no sharp cut-off; inactive means mostly below about 14%; further: read at 38.3 µM for the half of the compounds with a filed dose; 0% is about no effect
Pf growth 48h: inhibits P. falciparum growth in the first generation, 48 h | P. falciparum luciferase growth in erythrocytes, 48 h | Potency, µM (doses to about 28.7 µM), inactives show at the highest dose activity change, negative = inhibition, usual class: inhibitors | 310,000 tested, 5.9% active; further: potency means the concentration at half of the fitted maximal effect; on the % scale 0 is the no-effect control and ±100 the full control effect
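Erythrocytes infected with P. falciparum carrying an integrated firefly luciferase reporter (2% hematocrit, 0.1% parasitemia final) were exposed to compounds in RPMI 1640 with 0.5% Albumax at 37 C, 5% CO2. Growth inhibition was scored as reduced luminescence.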
AMA1 RON2 block: AMA1-RON2 (P. falciparum) interaction inhibition; 360,000 tested, 0.2% active; Potency, µM (top dose mostly 58.2 µM), for inactives: at the highest dose activity change, negative = inhibition, hits mostly inhibitors; AlphaScreen AMA1-biotinylated RON2 peptide binding;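 further: potency means the concentration at half of the fitted maximal effect; 0% = vehicle wells and -100% = peptide control; nearly all actives have a fitted effect of over 45% in size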
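AMA1 (3D7) with his tag at 25 nM final met compounds first, then biotinylated RON2 peptide at 25 nM; detection used donor plus acceptor beads, 10 µg/mL apiece, read by AlphaScreen after 30 min at room temperature.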
Pf growth 96h: inhibits malaria parasite growth, 96 h; P. falciparum luciferase reporter growth, 96 h; AID 504834; Potency, µM (titrated, usually from 28.7 µM), for inactives: top-dose activity change, negative = inhibition, usual class: inhibitors; 320,000 tested, 6.9% active; further: potency means the concentration at half of the fitted maximal effect; on the % scale 0 is the no-effect control and ±100 the full control effect
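Plates of compound plus infected erythrocytes (2% hematocrit, 0.05% parasitemia final) incubate 96 hours, 37 C, 5% CO2. Detection reagent added; reduced luminescence from the parasites' luciferase reporter flags inhibition.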
SARS PLP yeast: blocks SARS-CoV papain-like protease in a yeast assay | 330,000 tested, 0.19% active | S. cerevisiae expressing SARS-CoV PLpro, growth rescue | Potency, µM (highest dose often 32.9 µM), for the others: top-dose activity, positive = growth rescue, usual class: activators | AID 485353; calls by dose curve; further: potency means the concentration at half of the fitted maximal effect; 0% is about no effect; nearly all actives have a fitted effect of over 55% in size
Shiga toxin inh: Shiga toxin inhibition | 290,000 tested, 9.2% active | Vero cells, Shiga toxin protein synthesis inhibition reporter | AID 2315 | inhibition, % at 38.7 µM; in the data active means inhibition mostly above about 28%, no sharp cut-off; inactive means mostly below about 43%; further: 0% is about no effect
* = called active by the depositor; ? = inconclusive; . = no result shown; [ ] = dose if it differs, or a comment. In the library only some 19% were active in any assay of this set; here they are far more common. Unless noted, the call rests on the fitted dose curve; in most records, active means well fitted curve in the direction sought with a large enough effect; inconclusive means small, poorly fitted or top-dose-only effect, or another doubt; inactive means no such curve, though single readings can be large; an effect the other way counts as inactive or inconclusive.

SMILES	CHX counter	Pf growth 48h	AMA1 RON2 block	Pf growth 96h	SARS PLP yeast	Shiga toxin inh
COc1ccc(NC(=O)NC2CCCCC2C)cc1 (centres undefined)	0.8	-10.9%	0.5%	?	-0.9%	27.2
Cc1nc2ccccc2nc(C)c1=NOCc1cccc(Cl)c1	-1.7	?	-7.7%	?	-1.9%	30.7
O=C(OCc1nnc(-c2cccs2)o1)C1=NN(c2ccccc2)C(=O)CC1	.	8.2%	1.9%	0.4%	4.2%	.
Cc1ccc(S(=O)(=O)Oc2ccccc2/C=C2/SC(=O)NC2=O)cc1	-1.8	-11.0%	-5.3%	?	-1.0%	4.2
CN(C)CCNC(=O)c1cc2c(s1)-c1ccc(Cl)cc1SC2	-8.3	2.62µM*	2.8%	52.2%	-4.0%	-19.6
COc1ccc(NC(=O)CSc2nn3c(=O)c(C)nnc3s2)cc1	-3.5	?	85.8%	11.7µM*	-2.2%	-4.4
C(=N/Nc1nccs1)/c1cccnc1	-2.0	?	9.6%	?	-1.3%	22.4
Cc1cccnc1NC(=O)Nc1cccc(Cl)c1	13.3	181.1%	-4.7%	?	0.5%	59.5*
O=C1OC(c2ccccc2)=N/C1=C\C=C\c1ccco1	1.5	13.5%	-13.2%	18.9%	-1.3%	-8.4
O=C(CSc1ncn[nH]1)N(C1CCCCC1)C1CCCCC1	-4.9	.	1.1%	?	-4.4%	-8.0
Brc1ccc(Cn2c(-c3ccc(Br)o3)nc3ccccc32)o1	18.3*	?	?	?	-22.3%	21.9
COc1cccc(NC(=O)CN2CCN(S(=O)(=O)c3ccc(F)cc3)CC2)c1	-2.0	7.8%	-0.7%	.	1.4%	-16.6
COc1cc(CNCCc2ccccc2)cc(Br)c1OCC(=O)Nc1ccccc1C	-2.4	-21.0%[5.75 µM]	-1.0%	?	-0.9%	4.1
Cc1ccc(S(=O)(=O)Cc2ccc(C(=O)NCc3cccs3)o2)cc1	3.0	.	2.8%	3.7µM*	6.2%	2.3
COc1ccc(CNC(=O)CCCC2=NS(=O)(=O)c3ccccc3N2)cc1	-1.2	13.4%	0.0%	10.4µM*	3.1%	-2.0
COc1ccc(NS(=O)(=O)c2ccc(Cl)c(NC(=O)c3ccccc3F)c2)cc1	.	.	12.5%	.	-6.9%	.
CCCNC(=O)C1(C)CCN(C(=O)c2ccc3sccc3c2)C1 (centres undefined)	.	.	9.9%	.	.	.
COc1ccc(C(=O)NC(=S)NNC(=O)c2cnccn2)cc1	12.8	2.62µM*	3.5%	?	-25.6%	6.4
O=C(CCS(=O)(=O)c1ccccc1)Nc1ccc(-c2nc3ccccc3s2)c(O)c1	43.6*	19.1%	15.6%	42.1%	-17.7%	47.9*
Cc1ccc(-c2csc(NC(=O)c3ccno3)n2)cc1	22.2*	.	9.4%	57.2%	-5.5%	21.0
O=C(N/C(=C/c1ccc(Br)cc1)c1nc2ccccc2[nH]1)c1ccco1	14.7*	-4.3%	1.5%	-3.5%	-8.0%	50.8*
COc1cccc(N/C(SCc2ccccc2F)=C(/C#N)C(=O)NCc2cccs2)c1	-3.4	?	-3.1%	?	-19.3%	-3.1
O=C(CCCc1ccccc1)Nc1cccnc1	19.4*	.	2.3%	20.7%	-0.3%	65.7*
CCOC(=O)CSc1nc2c(c(=O)n1-c1ccc(OC)cc1)SCC2	-1.6	-12.8%	-4.9%	-3.1%	0.4%	-3.6
CCCN(C(=O)c1cn(C)c(=O)c2ccccc12)c1ccccc1C	-1.7	.	16.4%	32.6%	1.6%	2.1
SMILES	CHX counter	Pf growth 48h	AMA1 RON2 block	Pf growth 96h	SARS PLP yeast	Shiga toxin inh
CCOC(=O)c1c(C)nc2sccn12	-5.9	12.5%	-5.7%	-23.5%	2.6%	-8.9
CC1CCN(CCCNC(=O)c2ccc3c(Cl)c4c(nc3c2)CCCC4)CC1	-0.8	13.1µM*	1.6%	?	-3.7%	-6.8
CCOC(=O)c1sc(NC(=O)c2ccccc2OC)nc1C	23.9*	139.7%	10.7%	92.6%	-4.6%	69.0*
CC1(C(=O)NS(=O)(=O)c2ccc(Cl)cc2)CCN1C(=O)C/C=C/c1ccccc1 (centres undefined)	.	.	35.2%	.	.	.
Nc1ncnc2c1ncn2[C@@H]1O[C@H](CNS(=O)(=O)c2cc(S(=O)(=O)c3ccccc3)cs2)[C@@H](O)[C@H]1O	.	.	-15.2%	.	1.6%	.
COC(=O)c1ccc(CN2C(=O)NC3(CCCCC3)C2=O)cc1	119.1*	50.1%	-9.6%	66.1%	-0.7%	61.3*
C=CCN1C(=O)C(O)(CC(=O)c2ccco2)c2cc(Br)ccc21 (centres undefined)	7.1	-1.3%	0.0%	26.3%	2.3%	-16.0
CC(OC(=O)c1cccs1)C(=O)NCC1CCCO1 (centres undefined)	3.0	-10.8%	3.6%	-13.6%	1.9%	-5.1
Clc1ccc(-c2cn3cc(Br)ccc3n2)cc1Cl	51.5*	57.8%	-3.5%	-68.3%	13.5%	102.9*
CC(C)n1cc(/C=C2/SC(=O)N(CC(=O)N3CCCC3)C2=O)c2ccccc21	0.8	0.0%	9.4%	?	8.9%	-10.1
CCOC(=O)CNC(=O)CSc1nnc(Cn2c(=O)sc3ccccc32)n1C	17.6*	-6.6%	2.7%	3.8%	-17.4%	11.0
Cc1ccnc(NC(=O)CCc2c[nH]c3ccccc23)c1	39.8*	100.4%	13.9%	85.5%	-9.6%	90.7*
CCOC(=O)CNC(=O)Nc1nnc(-c2ccc(OCC)cc2)o1	21.2	-3.4%	62.6%	?	2.6%	14.3
COc1cccc(NC(=O)CSc2nnc(-c3ccc(C)cc3)o2)c1	27.8*	.	-0.3%	?	-4.0%	45.2*
CCc1ccc(-n2c(C)cc(/C=N/NC(=O)c3ccncc3)c2C)cc1	7.3	?	50.3%	164.4%	-0.5%	10.1
S=C(Nc1ccc(Br)cc1)NC1CCCC1	41.9*	?	8.8%	4.1%	?	62.6*
O=C(Nc1cnns1)Oc1ccccc1	.	.	8.7%	.	.	.
Cc1ccc(CNC(=O)c2cc3c(=O)n4cccc(C)c4nc3n(CC3CCCO3)c2=N)cc1 (centres undefined)	-0.4	?	.	8.28µM*	8.6%	-8.8
O=C(Cn1cnc2ccc(Br)cc2c1=O)c1cccs1	2.2	31.4%	11.9%	49.5%	-7.8%	22.4
CCCCNC(=O)c1cn(C)c2ccc(S(=O)(=O)N3CC(C)CC(C)C3)cc2c1=O (centres undefined)	-0.6	-38.6%	13.0%	18.3%	0.0%	5.8

Screens: PubChem BioAssay, National Center for Advancing Translational Sciences (NCATS)
